Test results taken from PubChem BioAssay (NCATS).
Records with an inconclusive call do not appear. Unmarked numbers belong to inactive results. Activity calls are given as the source filed them. Calls follow the shape of the dose curve; as a rule, active = well fitted inhibition curve with a large enough effect; inconclusive = small, poorly fitted or top-dose-only effect; inactive = flat fitted curve, though single readings scatter.

experiment: P-glycoprotein substrates identified in KB-8-5-11 adenocarcinoma cell line, qHTS therapeutic library screen (AID 1346987); details: KB-8-5-11 (P-gp overexpressing) viability, CellTiter-Glo, 72 h; series mostly up to 44.5 µM; activity change, negative = cytotoxicity: at the top concentration; also: nearly all actives have a fitted effect of over 65% in size
Summary of the method: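 Human cervical adenocarcinoma KB-8-5-11 cells, selected in colchicine to over-express P-gp and assayed without it, were exposed for 72 h to titrated compounds. An ATP-based luminescent viability signal gave AC50.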
% is scaled to controls: 0 for no effect and ±100 for the full control effect; potency is read from the fitted curve at half-maximal effect.

SMILES	activity change, negative = cytotoxicity	outcome	Potency
CC1C/C=C/C(O)C(O)CC/C=C/c2cc(O)cc(O)c2C(=O)O1 (stereo unspecified)	-10.9%	–	–
CN[C@H]1[C@H](O)[C@H](O[C@@H]2[C@@H](O)[C@H](O[C@H]3O[C@H]([C@H](C)O)[C@@H](O)[C@H](O)[C@H]3N)[C@@H](N)C[C@H]2N)OC[C@@]1(C)O	–	inactive	–
C=C1[C@@H]2CC[C@@]3(C)[C@H](c4ccoc4)OC(=O)C[C@]13O[C@H]1CC(=O)C(C)(C)[C@H](C(OC(C)=O)C(=O)OC)[C@]12C (stereo partly specified)	8.74% [at 17.3 µM]	–	–
C[C@@](O)(COc1ccc(C#N)cc1)C(=O)Nc1ccc(C#N)c(C(F)(F)F)c1	-4.82%	–	–
CC(C)C1(OO)C=C2C(=O)CC3C(C)(C(=O)O)CCCC3(C)C2CC1 (stereo unspecified)	6.94%	–	–
COC1CC(OC2CCC3(C=O)C(CCC4C3CCC3(C)C(C5=CC(=O)OC5)CCC43O)C2)OC(C)C1OC1OC(CO)C(O)C(O)C1O (stereo unspecified)	–	–	172 nM (active)
CC1=C2C[C@H]3[C@@H](CC=C4C[C@@H](O)CC[C@@]43C)[C@@H]2CC[C@]12O[C@@H]1C[C@H](C)CN[C@H]1[C@H]2C	-18.3%	–	–
CC12CCC3C(CCC4(O)CC(O)CCC34C=O)C1(O)CCC2C1=CC(=O)OC1 (stereo unspecified)	–	–	651 nM (active)
CC(=O)OC1CC(O)C2(C)C(CC(OC(C)=O)C3(C)C2CCC2(C)C(c4ccoc4)C(=O)C4OC423)C1(C)C (stereo unspecified)	-2.4% [at 17.3 µM]	–	–
CO[C@H]1[C@H](O)[C@H](O[C@H]2CC[C@]3(C)C4CC[C@]5(C)[C@H](C6=CC(=O)OC6)CC[C@]5(O)C4CC[C@@H]3C2)O[C@@H](C)[C@@H]1O (stereo partly specified)	–	–	56.3 nM (active)
CCCSP(=O)(OCC)SCCC	8.7% [at 93.4 µM]	–	–
